Molecules are shown by their SMILES. Hit rate of the full screen: of about 220,000 compounds, about 2,000 (0.91%) were called active. About 2% were inconclusive and are not listed. No stated cut-off is given here; in the data, inconclusive means inhibition above about 80% without an active follow-up result; inactive means below that; test concentration not stated here. A selection follows. Results with a measured potency or affinity are listed apart.

The assay can be described thus: M. tuberculosis H37Rv growth inhibitors, H37Rv strain (AID 1626).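 Further: bacteria incubated seven days before Alamar blue readout; 0% = bacteria only wells and 100% = bacteria with antibiotic wells.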 Particulars: stronger effect = higher value, concentration not given here.
As to `O=C(O)c1ccc(CN2CCCCC2)o1`, the inhibition is -8.71% (inactive).
Under `COc1ccc(C2(CNC(=O)c3cccc([N+](=O)[O-])c3)CCCCC2)cc1OC` stands 17.8% (inactive); under `COc1ccc(C2(CNC(=O)c3ccc(OC)c([N+](=O)[O-])c3)CCCCC2)cc1OC`, 8.89% (inactive).
Under `O=C(Nc1nnc(SCC(=O)N2CCCCC2)s1)c1cccs1` stands -7.76% (inactive); under `Cc1ccc(F)cc1NC(=O)C1CCN(c2cnccn2)CC1`, -7.04% (inactive).
Regarding `Cc1nn(Cc2ccccc2)c(N)c1-c1ccccc1`, the inhibition is -0.48% (inactive).
Under `O=C(Nc1ccccc1)c1n[nH]c(Cn2cncn2)n1` stands -3.09% (inactive); under `COc1ccc(NC(=O)CSc2nc3ccc(OC)cc3[nH]2)cc1`, 45.7% (inactive).
Under `O=C(CSc1nc2ccc(Cl)cc2[nH]1)NC1CCCc2ccccc21` (centres undefined) stands 17.1% (inactive); under `COc1ccc2nc(SCC(=O)Nc3ccccc3)[nH]c2c1`, 6.28% (inactive); under `NS(=O)(=O)c1cccc(NC(=O)CSc2nc3ccc(Cl)cc3[nH]2)c1`, -6.21% (inactive).
Then `O=C(OCC(=O)N1CCCC1=O)C1COc2ccccc2O1` (centres undefined), with 2.07% (inactive); and `CCN(CC)CCCNC(=O)c1cn(C)c2ccc(S(=O)(=O)N(C)C)cc2c1=O`, with -9.88% (inactive).
As for `O=C(CCc1nc2ccccc2c(=O)[nH]1)N1CCN(c2ccc(F)cc2)CC1`, the inhibition is -1.16% (inactive).
`COc1cc(/C=N/n2c(-c3n[nH]c4c3CCC4)n[nH]c2=S)cc(OC)c1O`: the inhibition is -6.81% (inactive).
Under `CC1CCN(S(=O)(=O)c2ccc3[nH]c(=O)cc(C(=O)O)c3c2)CC1` stands -1.86% (inactive).
Under `CS(=O)(=O)c1ccc(Sc2nc3ccccc3s2)c([N+](=O)[O-])c1` stands 76.8% (inactive); under `NS(=O)(=O)c1ccc(Sc2nc3ccccc3s2)c([N+](=O)[O-])c1`, 5.37% (inactive); under `CN1CCc2c(C#N)c(N3CCOCC3)nc(NCC3CCCO3)c2C1` (centres undefined), -11.2% (inactive).
Then `C=CCSc1nnc(-c2sc(-c3ccccc3)nc2C)n1C`, with 6.24% (inactive); and `C#CCOCCOCCOCCNc1nc(N2CCN(C(=O)[C@H](CCC(=O)O)n3cc(C(N)CC(C)C)nn3)CC2)nc(N2CCN(C(=O)[C@H](Cc3ccc(O)cc3)n3cc(C(N)CC(C)C)nn3)CC2)n1` (some centres undefined), with -8.68% (inactive).
Consider `O=C(Nc1ncc(Cc2cccc(Cl)c2)s1)c1ccc([N+](=O)[O-])cc1`, for which the inhibition is -4.66% (inactive).
Then `CC(C)C(=O)Nc1ncc(Cc2ccccc2Cl)s1`, with -0.08% (inactive); and `Cc1ccc(C(=O)Nc2ncc(Cc3ccccc3)s2)o1`, with -9.94% (inactive); and `Cc1ccc(C(=O)Nc2ncc(Cc3ccc(SC(F)F)cc3)s2)cc1`, with 6.66% (inactive).
Under `O=C(Nc1ncc(Cc2ccccc2Cl)s1)c1ccc([N+](=O)[O-])cc1` stands -9.37% (inactive); under `O=C(Nc1ncc(Cc2ccccc2)s1)C1COc2ccccc2O1` (centres undefined), 13.8% (inactive).
For `CC(=O)Nc1ncc(Cc2cccc(Cl)c2)s1`, the inhibition is 3.07% (inactive).
Under `CC(C)C(=O)Nc1ncc(Cc2ccc(Cl)cc2)s1` stands 18.6% (inactive); under `COc1cccc(C(=O)Nc2nnc(Cc3ccc(OC)c(OC)c3)s2)c1`, 4.42% (inactive); under `COC(=O)C1=C(C)N(Cc2ccco2)C(=O)N[C@H]1c1cccc(C(F)(F)F)c1`, -4.29% (inactive).
With `COC(=O)C(NC(=O)CSc1nc(N)cc(=O)[nH]1)c1ccccc1` (centres undefined), the inhibition was 6.05% (inactive).
Turning to `Cc1ccc(SCC(=O)N(C)C2CCS(=O)(=O)C2)cc1` (centres undefined), the inhibition was 71.9% (inactive).
Then `O=C(N/N=C/c1ccc(OCCCF)cc1)c1ccc(C(F)(F)F)cc1`, with -7.89% (inactive); and `O=C(CSc1nnc(CNc2ccc(F)cc2)n1Cc1ccccc1)NCc1ccco1`, with -3.56% (inactive).
Under `CCN(CC)C1=N/C(=C\c2ccc(OC)cc2)C(=O)N1c1ccccc1` stands 5.04% (inactive); under `COc1cc(NC(=O)CSc2nc3ccccc3cc2Cc2ccccc2)cc(OC)c1`, -2.51% (inactive).
Under `CCCCCn1c(SCc2cccc(C)c2)nc2c1c(=O)[nH]c(=O)n2C` stands 14.6% (inactive).
As to `CC/C(=N\NC(=O)c1cccnc1)c1ccc2c(c1)OCCO2`, the inhibition is 3.21% (inactive).
For the molecule `CC1(C)CC(NC(=O)CCc2nnc(CCCCc3ccccc3)o2)CCO1` (centres undefined), the inhibition is -4.26% (inactive).
On to `Cc1ccc(NC(=S)N(CCN2CCOCC2)Cc2cc3cc4c(cc3[nH]c2=O)OCCO4)cc1`, for which the inhibition is 2.46% (inactive).
Then `COc1cccc(CNc2ncc(Br)cc2Br)c1O`, with -8.94% (inactive); and `Cn1c(NCc2c(O)ccc3ccccc23)nc2ccccc21`, with 6.55% (inactive).
Under `CCN(CC)C(=O)Nc1cnc2ccccc2c1` stands 63.2% (inactive).
Under `Oc1ccc2ccccc2c1CNn1cnnc1` stands 1.43% (inactive); under `NC(=S)Nc1cnc2ccccc2c1`, 0.46% (inactive).
On to `COc1cccc(CNc2cccc3cccnc23)c1O`, for which the inhibition is 6.53% (inactive).
Turning to `Cc1nc(SCC(=O)Nc2cccc(Cl)c2)n[nH]1`, the inhibition was -3.06% (inactive).
For the molecule `O=C1CCC/C(=N\NC(=O)c2ccc(COc3ccccc3-c3ccccc3)cc2)C1`, the inhibition is 4.62% (inactive).
Under `Cc1cccc(N2CC(C(=O)OCC(=O)c3ccc(OC(=O)c4cccs4)cc3)CC2=O)c1C` (centres undefined) stands 1.47% (inactive); under `CN(CCOC(=O)c1ccc2c(c1)OCO2)C(C)(C)C`, -1.44% (inactive); under `CC1=CC2=NC(=O)/C(=C\c3cccn3CCOc3cc(C)ccc3C)C(=N)N2O1`, 12.3% (inactive).
Under `O=C(CCc1ccccc1)N1N=C(c2ccncc2)CC1(O)C(F)(F)F` (centres undefined) stands -7.97% (inactive); under `O=C(NCCN1CCCCC1)Nc1ccc(F)c(Cl)c1`, -6.79% (inactive).
Under `Cc1[nH]n(C)c(=O)c1N=Nc1ccc(S(C)(=O)=O)cc1` stands -6.82% (inactive); under `Cc1ccc(N=Nc2c(C)[nH]n(C(N)=S)c2=O)cc1`, -3.59% (inactive).
Turning to `COc1ccc(-c2nnc(SCC(=O)NC(C)C)n2CC2CCCO2)cc1OC` (centres undefined), the inhibition is -10.3% (inactive).
Under `COc1ccc(C2/C=C\CN(C(=O)Oc3ccc(C(F)(F)F)cc3)CC(=O)N2Cc2ccc(F)cc2)cc1` (centres undefined) stands 2.36% (inactive).
Regarding `COc1ccc(C2/C=C\CN(C(=O)Nc3ccccc3)CC(=O)N2Cc2ccc(F)cc2)cc1` (centres undefined), the inhibition is -8.73% (inactive).
